# Test results: PubChem BioAssay (NCATS)
# Unmarked numbers belong to inactive results. Records with an inconclusive call do not appear. Active and inactive are the calls of the source. Calls come from the whole dose curve; as a rule, active = well fitted curve in the direction sought with a large enough effect; inconclusive = small, poorly fitted or top-dose-only effect, or another doubt; inactive = no such curve, though single readings can be large; an effect the other way counts as inactive or inconclusive.
# How the values were obtained:
# [1] = biological target: Cytochrome P450 3A4 (Homo sapiens) (UniProt P08684); assay: qHTS Assay for Inhibitors and Substrates of Cytochrome P450 3A4 (AID 884); note: potency is the fitted concentration of half-maximal effect; nearly all actives have a fitted effect of over 50% in size
# Procedure, shortened: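 Luminescent readout of luciferin produced by CYP3A4 (20 nM) dealkylation of Luciferin-PPXE, 25 uM (its KM). NADPH-driven reaction ran 60 min at RT after 10 min compound preincubation; data scaled to 57 uM ketoconazole as 100% inhibition.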
# [2] = biological target: Cytochrome P450 3A4 (Homo sapiens) (UniProt P08684); assay: qHTS Assay for Activators of Cytochrome P450 3A4 (AID 885); note: nearly all actives have a fitted effect of over 65% in size
# Procedure, shortened: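 Luminescent readout of luciferin formed from 25 uM Luciferin-PPXE (KM level) by 20 nM CYP3A4 in 200 mM KPO4, with 60 min NADPH-driven reaction at room temperature after 10 min compound exposure. Ketoconazole (57 uM) defined 100% inhibition.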
# Cytochrome P450 3A4 (Homo sapiens), sequence (P08684 whole entry, looked up): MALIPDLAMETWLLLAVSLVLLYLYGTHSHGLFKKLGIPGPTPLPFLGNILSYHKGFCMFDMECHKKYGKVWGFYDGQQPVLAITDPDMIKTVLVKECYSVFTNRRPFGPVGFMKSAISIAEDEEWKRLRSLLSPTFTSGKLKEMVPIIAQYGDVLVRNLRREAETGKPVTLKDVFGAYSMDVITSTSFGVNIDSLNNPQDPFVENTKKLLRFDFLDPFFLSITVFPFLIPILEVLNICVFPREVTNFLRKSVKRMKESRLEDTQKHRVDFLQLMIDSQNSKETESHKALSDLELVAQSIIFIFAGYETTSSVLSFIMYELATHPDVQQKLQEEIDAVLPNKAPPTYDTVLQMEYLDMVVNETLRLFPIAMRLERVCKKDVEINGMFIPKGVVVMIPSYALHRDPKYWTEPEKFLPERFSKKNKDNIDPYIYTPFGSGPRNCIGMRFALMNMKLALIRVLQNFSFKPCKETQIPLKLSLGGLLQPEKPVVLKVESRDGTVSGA
Structure (SMILES),Potency [1],"activity change, positive = activation [2]",Potency [2]
O=C1[C@H]2[C@H]3[C@H](O)[C@H](O)C/C(=N/OC[C@@H](O)COCc4ccco4)[C@H]3CC[C@@H]2C(=O)N1Cc1ccc2c(c1)OCO2,3.16 µM (active),-88.1% [at 11.4 µM],–
CCC1=C2CC[C@H]3C(=O)N(c4ccccc4)C(=O)[C@H]3[C@H]2[C@@]2(C)C(=NCC(=O)OC)OC(=O)N2C1=O,15.8 µM (active),–,inactive
COC(=O)C/C=C\[C@@H](C)[C@@H](/C=N\OCC[C@H]1C=C[C@H](OC(C)=O)[C@@H](COC(C)=O)O1)NS(=O)(=O)c1ccc(C)cc1,3.98 µM (active),-95.4% [at 11.4 µM],–
CCC1=C(OC(=O)N(CC)CC)N2C(=O)OC(=NCC3CC3)[C@]2(Cc2ccccc2)[C@H]2C1=CC[C@H]1C(=O)N(C)C(=O)[C@H]12,3.98 µM (active),–,inactive
COC(=O)[C@@H]1C[C@H]2CC[C@H](O)C[C@H]2N1Cc1ccccc1OC(=O)c1cccs1,2.51 µM (active),–,inactive
FC(F)(F)c1ccc(C2[C@H]3CN(Cc4cccnc4)[C@H](c4ccccc4)C34CC2(c2ccccc2)C4)cc1 (stereo not given in full),3.16 µM (active),–,inactive
CCOC(=O)N/N=C1/C[C@@H](O)[C@@H](O)[C@@H]2[C@@H]3C(=O)N(Cc4ccc5c(c4)OCO5)C(=O)[C@H]3CC[C@@H]12,3.98 µM (active),-82.5% [at 11.4 µM],–
Cn1c(=O)c(C(=O)COC(=O)c2cc(-c3ccco3)nc3ccccc23)c(N)n(CC2CC2)c1=O,7.94 µM (active),–,inactive
COC(=O)C/C=C\[C@@H](C)[C@@H](/C=N\OC[C@@H](O)[C@H]1O[C@H]2OC(C)(C)O[C@H]2[C@@H]1O)NS(=O)(=O)c1ccc(C)cc1,3.98 µM (active),-61% [at 11.4 µM],–
COc1c(O)c(O)cc2c1oc1c3cc(C)ccc3oc(=O)c21,25.1 µM (active),–,inactive
CCC1=C(OC(=O)N(CC)CC)N2C(=O)OC(=NCc3ccccc3)[C@]2(C)[C@H]2C1=CC[C@H]1C(=O)N(CC)C(=O)[C@H]12,3.16 µM (active),–,inactive
COC(=O)[C@H]1C[C@H]2CC[C@H](O)C[C@H]2N1Cc1c(F)cccc1Cl,12.6 µM (active),–,inactive
COC(=O)[C@@H]1C[C@@H]2CC[C@@H](O)C[C@@H]2N1CC1CCCCC1,12.6 µM (active),–,inactive
CCC1=C2CC[C@H]3C(=O)N(c4ccccc4)C(=O)[C@H]3[C@H]2[C@@]2(Cc3ccccc3)C(=NCCOC)OC(=O)N2C1=O,7.94 µM (active),–,inactive
CCC1=C(OC(=O)N(CC)CC)N2C(=O)OC(=NCC3CC3)[C@]2(Cc2ccccc2)[C@H]2C1=CC[C@H]1C(=O)N(CC(=O)OC)C(=O)[C@H]12,2 µM (active),–,inactive
O=c1oc2ccccc2c2oc3cc(O)c(O)cc3c12,20 µM (active),–,inactive
CCC1=C2CC[C@H]3C(=O)N(C)C(=O)[C@H]3[C@H]2[C@@]2(Cc3ccccc3)C(=NCCc3c[nH]c4ccccc34)OC(=O)N2C1=O,1.26 µM (active),–,inactive
CCC1=C(OC(=O)N(CC)CC)N2C(=O)OC(=NCC(=O)OC)[C@]2(C)[C@H]2C1=CC[C@H]1C(=O)N(C)C(=O)[C@H]12,12.6 µM (active),–,inactive
CN1C[C@@H]2C(c3ccc(C(F)(F)F)cc3)C3(c4ccc(C#N)cc4)CC2(C3)[C@H]1c1ccccc1 (stereo not given in full),20 µM (active),–,inactive
COC(=O)c1cccc(C23CC4(C2)[C@H](CN(Cc2cccnc2)[C@@H]4c2ccccc2)C3c2ccc(C(F)(F)F)cc2)c1 (stereo not given in full),2.51 µM (active),–,inactive
CCC1=C(OC(=O)N(CC)CC)N2C(=O)OC(=NCC(=O)OC)[C@]2(Cc2ccccc2)[C@H]2C1=CC[C@H]1C(=O)N(C)C(=O)[C@H]12,10 µM (active),–,inactive
CCC1=C(OC(=O)N(CC)CC)N2C(=O)OC(=NCC(=O)OC)[C@]2(C)[C@H]2C1=CC[C@H]1C(=O)N(CC(=O)OC)C(=O)[C@H]12,10 µM (active),–,inactive
C/C(CCN1CCCc2nc(C)c(C)cc21)=N\OC[C@@H](O)COCc1ccco1,3.98 µM (active),-77.3% [at 11.4 µM],–
CCC1=C(OC(=O)N(CC)CC)N2C(=O)OC(=NCCOC)[C@]2(Cc2ccccc2)[C@H]2C1=CC[C@H]1C(=O)NC(=O)[C@H]12,6.31 µM (active),–,inactive
COC(=O)c1ccc(C23CC4(C2)[C@H](CN(CC2CCCCC2)[C@@H]4c2ccccc2)C3c2ccccc2)cc1 (stereo not given in full),25.1 µM (active),–,inactive
